Laboratory results taken from PubChem BioAssay (NCATS).
Results filed as inconclusive are left out. Active and inactive are the calls of the source. The call rests on the fitted dose curve; in most records, active means well fitted inhibition curve with a large enough effect; inconclusive means small, poorly fitted or top-dose-only effect; inactive means flat fitted curve, though single readings scatter.

Experiments:
P93_24 = assay: qHTS profiling for inhibitors of Plasmodium falciparum proliferation (AID 504749); further: potency means the concentration at half of the fitted maximal effect; conditions: P. falciparum in erythrocytes, SYBR Green DNA, 72 h; series mostly up to 28.7 µM
In short: (§1)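 SYBR Green fluorescence (ex 485 nm, em 535 nm) reports parasite DNA after 72 h compound exposure of infected red cells at 0.3% parasitemia, 2.5% hematocrit; signal normalized to 0.29 uM artemisinin and vehicle wells.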

P94_40 = assay: as above; conditions: P. falciparum in erythrocytes, SYBR Green DNA, 72 h; series mostly up to 28.7 µM
In short: as §1

PAD = assay: as above; conditions: P. falciparum in erythrocytes, SYBR Green DNA, 72 h; series mostly up to 28.7 µM
In short: as §1

PC15 = assay: as above; conditions: P. falciparum in erythrocytes, SYBR Green DNA, 72 h; series mostly up to 28.7 µM
In short: as §1

PC26 = assay: as above; conditions: P. falciparum in erythrocytes, SYBR Green DNA, 72 h; series mostly up to 28.7 µM
In short: as §1

PC49 = assay: as above; conditions: P. falciparum in erythrocytes, SYBR Green DNA, 72 h; series mostly up to 28.7 µM
In short: as §1

SC27B = assay: as above; conditions: P. falciparum in erythrocytes, SYBR Green DNA, 72 h; series mostly up to 28.7 µM
In short: as §1

TAB109 = assay: as above; conditions: P. falciparum in erythrocytes, SYBR Green DNA, 72 h; series mostly up to 28.7 µM
In short: as §1

CRL-7250 = normal cell line; assay: Cytotoxic Profiling of Annotated Libraries Using Quantitative High-Throughput Screening (AID 1296008); conditions: Five cell lines viability, CellTiter-Glo ATP luminescence, 48-72 h; active compounds read low; on max response: on the % scale 0 is the no-effect control and ±100 the full control effect
In short: (§2)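 Cells exposed to compounds for 48 or 72 hr at 37 degrees Celsius. Viability read as ATP-coupled luminescence with CellTiter-Glo after 10 min at room temperature.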

HEK293 = assay: as above; conditions: Five cell lines viability, CellTiter-Glo ATP luminescence, 48-72 h; active compounds read low
In short: as §2

HaCat [1] = assay: as above; conditions: Five cell lines viability, CellTiter-Glo ATP luminescence, 48-72 h; active compounds read low
In short: as §2

KB-3-1 = assay: as above; conditions: Five cell lines viability, CellTiter-Glo ATP luminescence, 48-72 h, active compounds read low
In short: as §2

NIH3T3 = assay: as above; conditions: Five cell lines viability, CellTiter-Glo ATP luminescence, 48-72 h; active compounds read low
In short: as §2

HACAT [2] = assay: qHTS assay to identify novel small-molecules to repurpose for Merkel cell carcinoma treatment (AID 1296009); conditions: MCC and control cell lines, CellTiter-Glo viability, 72 h; at 44.8 µM (top of the series) unless noted
In short: (§3)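 CellTiter-Glo luminescence after 72 hr compound exposure at 37 degree celsius gave cell viability. Libraries NPC and MIPE were run as 8- and 11-point dose responses; RLUs normalized to DMSO (negative) and no-cell (cytotoxicity) controls.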

MCC-26 = assay: as above; conditions: MCC and control cell lines, CellTiter-Glo viability, 72 h; series mostly up to 46 µM
In short: as §3

TAB113 = assay: qHTS profiling for inhibitors of Plasmodium falciparum proliferation (AID 504749); further: potency means the concentration at half of the fitted maximal effect; conditions: P. falciparum in erythrocytes, SYBR Green DNA, 72 h; series mostly up to 28.7 µM
In short: as §1

TAB165 = assay: as above; conditions: P. falciparum in erythrocytes, SYBR Green DNA, 72 h; series mostly up to 28.7 µM
In short: as §1

MCC-13 = assay: qHTS assay to identify novel small-molecules to repurpose for Merkel cell carcinoma treatment (AID 1296009); conditions: MCC and control cell lines, CellTiter-Glo viability, 72 h; series mostly up to 46 µM
In short: as §3

W2 = assay: qHTS profiling for inhibitors of Plasmodium falciparum proliferation (AID 504749); further: potency means the concentration at half of the fitted maximal effect; conditions: P. falciparum in erythrocytes, SYBR Green DNA, 72 h; series mostly up to 28.7 µM
In short: as §1

HEK293T = assay: qHTS assay to identify novel small-molecules to repurpose for Merkel cell carcinoma treatment (AID 1296009); conditions: MCC and control cell lines, CellTiter-Glo viability, 72 h; at 44.8 µM (top of the series) unless noted
In short: as §3
Further: nearly all actives have a fitted effect of over 60% in size.

COc1ccccc1Oc1c(NS(=O)(=O)c2ccc(C(C)(C)C)cc2)nc(-c2ncccn2)nc1OCCO
inactive: Potency (P93_24) | Potency (P94_40) | Potency (PAD) | Potency (PC15) | Potency (PC26) | Potency (PC49) | Potency (SC27B) | Potency (TAB109) | max response (CRL-7250) -3.53% | max response (HEK293) -4.43% | outcome (HaCat [1]) | max response (KB-3-1) -7.61% | outcome (NIH3T3) | outcome (HACAT [2]) | outcome (MCC-26)

NNC(=O)CP(=O)(c1ccccc1)c1ccccc1
inactive: Potency (P93_24) | Potency (P94_40) | Potency (PAD) | Potency (PC15) | Potency (PC26) | Potency (PC49) | Potency (SC27B) | Potency (TAB109) | Potency (TAB113) | Potency (TAB165) | max response (CRL-7250) -0.948% | max response (HEK293) 0.687% | outcome (HaCat [1]) | max response (KB-3-1) -1.94% | max response (NIH3T3) -3.5% | outcome (HACAT [2]) | outcome (MCC-13)

Cc1c(NC(C)C)c(=O)n(-c2ccccc2)n1C
inactive: Potency (P93_24) | Potency (P94_40) | Potency (PAD) | Potency (PC15) | Potency (PC26) | Potency (PC49) | Potency (SC27B) | Potency (TAB109) | Potency (TAB113) | Potency (TAB165) | Potency (W2) | outcome (CRL-7250) | max response (HEK293) -10.6% | outcome (HaCat [1]) | max response (KB-3-1) 6.84% | outcome (NIH3T3) | outcome (HACAT [2]) | outcome (MCC-13) | outcome (MCC-26)

NCC1CCC(C(=O)Oc2ccc(CCC(=O)O)cc2)CC1 (stereo not drawn)
inactive: Potency (P93_24) | Potency (P94_40) | Potency (PAD) | Potency (PC15) | Potency (PC26) | Potency (PC49) | Potency (SC27B) | Potency (TAB109) | Potency (TAB113) | Potency (TAB165) | Potency (W2) | max response (CRL-7250) -11.6% | max response (HEK293) -1.47% | outcome (HaCat [1]) | max response (KB-3-1) -7.85% | max response (NIH3T3) -0.473% | outcome (HACAT [2]) | outcome (MCC-13)

CN/C(=C\[N+](=O)[O-])NCCSCc1csc(CN(C)C)n1
inactive: Potency (P93_24) | Potency (P94_40) | Potency (PAD) | Potency (PC15) | Potency (PC26) | Potency (PC49) | Potency (SC27B) | Potency (TAB109) | Potency (TAB113) | Potency (TAB165) | Potency (W2) | max response (CRL-7250) -2.16% | max response (HEK293) -19.8% | outcome (HaCat [1]) | max response (KB-3-1) 8.03% | max response (NIH3T3) 0.469% | outcome (HACAT [2]) | outcome (MCC-13)

OCc1ccc(Cl)cc1Cl
inactive: Potency (P93_24) | Potency (P94_40) | Potency (PAD) | Potency (PC15) | Potency (PC26) | Potency (PC49) | Potency (SC27B) | Potency (TAB109) | Potency (TAB113) | Potency (TAB165) | Potency (W2) | outcome (CRL-7250) | max response (HEK293) -6.19% | outcome (HaCat [1]) | max response (KB-3-1) -1.05% | outcome (NIH3T3) | outcome (HACAT [2]) | outcome (MCC-13) | outcome (MCC-26)

CCN1CC(CCN2CCOCC2)C(c2ccccc2)(c2ccccc2)C1=O (stereo not drawn)
inactive: Potency (PAD) | Potency (PC15) | Potency (PC26) | Potency (PC49) | Potency (SC27B) | Potency (TAB113) | Potency (TAB165) | max response (CRL-7250) 2.93% | max response (HEK293) -5.24% | outcome (HaCat [1]) | max response (KB-3-1) -4.5% | max response (NIH3T3) 2.99% | outcome (HACAT [2]) | outcome (MCC-13)
active: Potency (W2) 9.53 µM

Cc1cc(C)c(NC(=O)CN(CC(=O)O)CC(=O)O)c(C)c1Br
inactive: Potency (PC15) | Potency (PC26) | Potency (PC49) | Potency (W2) | max response (CRL-7250) -2.84% | max response (HEK293) -7.54% | outcome (HaCat [1]) | max response (KB-3-1) 14.1% | max response (NIH3T3) -1.07% | outcome (HACAT [2]) | outcome (MCC-13) | outcome (MCC-26)

O=C(O)CCCCC1CCSS1 (stereo not drawn)
inactive: Potency (P93_24) | Potency (P94_40) | Potency (PAD) | Potency (PC15) | Potency (PC26) | Potency (PC49) | Potency (SC27B) | Potency (TAB109) | Potency (TAB113) | Potency (TAB165) | Potency (W2) | max response (CRL-7250) -4.66% | max response (HEK293) 0.811% | outcome (HaCat [1]) | max response (KB-3-1) 3.98% | max response (NIH3T3) 1.45% | outcome (HACAT [2]) | outcome (MCC-13)

C[C@@H]1CCC[C@H](C)N1
inactive: Potency (P93_24) | Potency (P94_40) | Potency (PAD) | Potency (PC15) | Potency (PC26) | Potency (PC49) | Potency (SC27B) | Potency (TAB109) | Potency (TAB165) | Potency (W2) | max response (CRL-7250) 0.393% | max response (HEK293) -9.02% | outcome (HaCat [1]) | max response (KB-3-1) -5.17% | max response (NIH3T3) 4.6% | outcome (HACAT [2]) | outcome (MCC-13)

Nc1c2c(nc3c1CCC3)CCCC2
active: Potency (P94_40) 11.2 µM | Potency (TAB165) 11.2 µM
inactive: outcome (CRL-7250) | max response (HEK293) -2.02% | outcome (HaCat [1]) | max response (KB-3-1) -0.45% | max response (NIH3T3) 0.339% | outcome (HACAT [2]) | outcome (MCC-13)

CC(=O)Oc1cccc(O)c1
inactive: Potency (P94_40) | Potency (PAD) | Potency (PC15) | Potency (PC26) | Potency (PC49) | Potency (SC27B) | Potency (TAB109) | Potency (TAB113) | Potency (TAB165) | Potency (W2) | max response (CRL-7250) 2.6% | max response (HEK293) 2.67% | outcome (HaCat [1]) | max response (KB-3-1) -9.73% | outcome (NIH3T3) | outcome (HACAT [2]) | outcome (MCC-13) | outcome (MCC-26)

CC(=O)OC[C@H]1O[C@@](COC(C)=O)(O[C@H]2O[C@H](COC(C)=O)[C@@H](OC(C)=O)[C@H](OC(C)=O)[C@H]2OC(C)=O)[C@@H](OC(C)=O)[C@@H]1OC(C)=O
active: Potency (P94_40) 2.82 µM
inactive: Potency (PC15) | Potency (PC26) | Potency (PC49) | Potency (W2) | max response (CRL-7250) 4.32% | max response (HEK293) -4.41% | outcome (HaCat [1]) | max response (KB-3-1) 2.32% | max response (NIH3T3) 2.21% | outcome (HACAT [2]) | outcome (MCC-13) | outcome (MCC-26)

CN1CC(=O)NC1=N
inactive: max response (CRL-7250) -20.6% | outcome (HEK293) | max response (HaCat [1]) -1.43% | max response (KB-3-1) 3.48% | max response (NIH3T3) -1.3% | outcome (HEK293T) | outcome (MCC-13) | outcome (MCC-26)

C/C=C1\[C@H]2C=C(C)C[C@]1(N)c1ccc(=O)[nH]c1C2
inactive: max response (CRL-7250) -0.0215% | outcome (HEK293) | max response (HaCat [1]) 4.06% | max response (KB-3-1) -3.64% | max response (NIH3T3) -4.73% | outcome (HEK293T) | outcome (MCC-13) | outcome (MCC-26)

Cc1cccc(Nc2ccccc2C(=O)O)c1C
inactive: Potency (P93_24) | Potency (P94_40) | Potency (PAD) | Potency (PC15) | Potency (PC26) | Potency (PC49) | Potency (SC27B) | Potency (TAB109) | Potency (TAB113) | Potency (TAB165) | Potency (W2) | max response (CRL-7250) 0.921% | max response (HEK293) -1.57% | outcome (HaCat [1]) | max response (KB-3-1) 3.77% | max response (NIH3T3) 1.27% | outcome (HACAT [2]) | outcome (MCC-13) | outcome (MCC-26)
